Assay results published in the supplement of paper PMC8728848.
Only a selection was taken, and the strongest signals are over-represented in it overall.

How the values were obtained:
Assay in all cases: glycan array binding signal (z-score within array); higher = stronger binding
Details in all cases: glycan notation: IUPAC condensed, linker removed
[1] = target: Fuc(a1-2)Gal(b1-3)GlcNAc(b1-2)Man(a1-3)[Fuc(a1-2)Gal(b1-3)GlcNAc(b1-2)Man(a1-6)]Man(b1-4)GlcNAc(b1-4)[Fuc(a1-6)]GlcNAc
Procedure, shortened: (§1)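 Negative Z-scores can be read as non-binding. The Z-score is calculated within each array and then averaged across arrays of one protein sequence at different concentrations or buffers and across linkers. Arrays, 3228 in all, were curated from the Consortium for Functional Glycomics database and kept only where the protein sequence was available.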

[2] = target: Fuc(a1-2)Gal(b1-4)[Fuc(a1-3)]GlcNAc(b1-2)[Fuc(a1-2)Gal(b1-4)[Fuc(a1-3)]GlcNAc(b1-4)]Man(a1-3)[Fuc(a1-2)Gal(b1-4)[Fuc(a1-3)]GlcNAc(b1-2)Man(a1-6)]Man(b1-4)GlcNAc(b1-4)GlcNAc
Procedure, shortened: as §1

[3] = target: Fuc(a1-2)[Gal(a1-3)]Gal(b1-3)GalNAc
Procedure, shortened: as §1

[4] = target: Fuc(a1-2)[Gal(a1-3)]Gal(b1-4)GlcNAc(b1-6)GalNAc
Procedure, shortened: as §1

[5] = target: Fuc(a1-2)[GalNAc(a1-3)]Gal(b1-4)GlcNAc
Procedure, shortened: as §1

[6] = target: Fuc(a1-3)[GalNAc(b1-4)]GlcNAc
Procedure, shortened: as §1

[7] = target: Gal(a1-3)Gal(b1-3)GlcNAc(b1-6)GalNAc
Procedure, shortened: as §1

[8] = target: Gal(a1-3)Gal(b1-3)[Fuc(a1-4)]GlcNAc(b1-2)Man(a1-3)[Gal(a1-3)Gal(b1-3)[Fuc(a1-4)]GlcNAc(b1-2)Man(a1-6)]Man(b1-4)GlcNAc(b1-4)GlcNAc
Procedure, shortened: as §1

[9] = target: Gal(a1-3)Gal(b1-4)GlcNAc(b1-6)GalNAc
Procedure, shortened: as §1

[10] = target: Gal(a1-3)Gal(b1-4)[Fuc(a1-3)]GlcNAc
Procedure, shortened: as §1

[11] = target: Gal(a1-4)Gal(b1-4)GlcNAc(b1-2)Man(a1-3)[Gal(a1-4)Gal(b1-4)GlcNAc(b1-2)Man(a1-6)]Man(b1-4)GlcNAc(b1-4)GlcNAc
Procedure, shortened: as §1

[12] = target: Gal(b1-3)GalNAc(a1-3)[Fuc(a1-2)]Gal(b1-4)GlcNAc
Procedure, shortened: as §1

[13] = target: Gal(b1-3)GlcNAc(a1-6)Gal(b1-4)GlcNAc
Procedure, shortened: as §1

Gal(b1-4)Gal = target: Gal(b1-4)Gal
Procedure, shortened: as §1

Gal(b1-4)Glc = target: Gal(b1-4)Glc
Procedure, shortened: as §1

[14] = target: Gal(b1-4)GlcNAc(b1-2)[Gal(b1-4)GlcNAc(b1-4)]Man(a1-3)[GlcNAc(b1-4)][Gal(b1-4)GlcNAc(b1-2)Man(a1-6)]Man(b1-4)GlcNAc(b1-4)GlcNAc
Procedure, shortened: as §1

[15] = target: Gal(b1-4)GlcNAc(b1-3)Gal(b1-4)GlcNAc(b1-2)[Gal(b1-4)GlcNAc(b1-3)Gal(b1-4)GlcNAc(b1-6)]Man(a1-6)[Gal(b1-4)GlcNAc(b1-3)Gal(b1-4)GlcNAc(b1-2)Man(a1-3)]Man(b1-4)GlcNAc(b1-4)GlcNAc
Procedure, shortened: as §1

[16] = target: Gal(b1-4)GlcNAc(b1-6)GalNAc
Procedure, shortened: as §1

Gal3S4S(b1-4)GlcNAc = target: Gal3S4S(b1-4)GlcNAc
Procedure, shortened: as §1

Gal6S(b1-4)GlcNAc6S = target: Gal6S(b1-4)GlcNAc6S
Procedure, shortened: as §1

[17] = target: GalNAc(b1-3)Gal(a1-4)Gal(b1-4)GlcNAc(b1-3)Gal(b1-4)Glc
Procedure, shortened: as §1

[18] = target: GalNAc(b1-4)GlcNAc(b1-2)Man
Procedure, shortened: as §1

GlcA(b1-3)GlcNAc = target: GlcA(b1-3)GlcNAc
Procedure, shortened: as §1

[19] = target: GlcNAc(b1-2)[GlcNAc(b1-4)]Man(a1-3)[GlcNAc(b1-4)][GlcNAc(b1-2)Man(a1-6)]Man(b1-4)GlcNAc(b1-4)GlcNAc
Procedure, shortened: as §1

[20] = target: GlcNAc(b1-3)Gal(b1-4)GlcNAc(b1-2)Man(a1-3)[GlcNAc(b1-3)Gal(b1-4)GlcNAc(b1-2)Man(a1-6)]Man(b1-4)GlcNAc(b1-4)[Fuc(a1-6)]GlcNAc
Procedure, shortened: as §1

[21] = target: GlcNAc(b1-3)Gal(b1-4)GlcNAc(b1-2)[GlcNAc(b1-3)Gal(b1-4)GlcNAc(b1-6)]Man(a1-6)[GlcNAc(b1-3)Gal(b1-4)GlcNAc(b1-2)Man(a1-3)]Man(b1-4)GlcNAc(b1-4)GlcNAc
Procedure, shortened: as §1

[22] = target: GlcNAc(b1-3)Gal(b1-4)GlcNAc(b1-3)Gal(b1-4)GlcNAc(b1-2)Man(a1-3)[GlcNAc(b1-3)Gal(b1-4)GlcNAc(b1-3)Gal(b1-4)GlcNAc(b1-2)Man(a1-6)]Man(b1-4)GlcNAc(b1-4)GlcNAc
Procedure, shortened: as §1

[23] = target: GlcNAc(b1-3)Gal(b1-4)GlcNAc(b1-3)Gal(b1-4)GlcNAc(b1-2)Man(a1-3)[GlcNAc(b1-3)Gal(b1-4)GlcNAc(b1-3)Gal(b1-4)GlcNAc(b1-2)Man(a1-6)]Man(b1-4)GlcNAc(b1-4)[Fuc(a1-6)]GlcNAc
Procedure, shortened: as §1

[24] = target: GlcNAc(b1-3)Gal(b1-4)GlcNAc(b1-3)Gal(b1-4)GlcNAc(b1-3)Gal(b1-4)GlcNAc(b1-2)Man(a1-3)[GlcNAc(b1-3)Gal(b1-4)GlcNAc(b1-3)Gal(b1-4)GlcNAc(b1-3)Gal(b1-4)GlcNAc(b1-2)Man(a1-6)]Man(b1-4)GlcNAc(b1-4)[Fuc(a1-6)]GlcNAc
Procedure, shortened: as §1

[25] = target: GlcNAc(b1-4)GlcNAc(b1-4)GlcNAc
Procedure, shortened: as §1

[26] = target: Man(a1-2)Man(a1-6)[Man(a1-3)]Man(a1-6)[Man(a1-2)Man(a1-2)Man(a1-3)]Man
Procedure, shortened: as §1

[27] = target: Man(a1-3)[Man(a1-6)]Man(a1-6)[Man(a1-3)]Man
Procedure, shortened: as §1

[28] = target: Neu5Ac(a2-3)Gal(b1-3)GlcNAc(b1-3)Gal(b1-4)GlcNAc
Procedure, shortened: as §1

[29] = target: Neu5Ac(a2-3)Gal(b1-3)GlcNAc6S
Procedure, shortened: as §1

[30] = target: Neu5Ac(a2-3)Gal(b1-4)GlcNAc(b1-2)Man(a1-3)[Neu5Ac(a2-3)Gal(b1-4)GlcNAc(b1-2)Man(a1-6)]Man(b1-4)GlcNAc(b1-4)GlcNAc
Procedure, shortened: as §1

[31] = target: Neu5Ac(a2-3)Gal(b1-4)GlcNAc(b1-3)Gal(b1-4)GlcNAc(b1-3)GalNAc
Procedure, shortened: as §1

[32] = target: Neu5Ac(a2-3)Gal(b1-4)GlcNAc(b1-3)GalNAc
Procedure, shortened: as §1

[33] = target: Neu5Ac(a2-3)Gal(b1-4)GlcNAc(b1-6)[Gal(b1-3)]GalNAc
Procedure, shortened: as §1

[34] = target: Neu5Ac(a2-6)Gal(b1-4)GlcNAc(b1-2)Man(a1-6)[Gal(b1-4)GlcNAc(b1-2)Man(a1-3)]Man(b1-4)GlcNAc(b1-4)GlcNAc
Procedure, shortened: as §1

[35] = target: Neu5Ac(a2-6)Gal(b1-4)GlcNAc(b1-2)Man(a1-6)[GlcNAc(b1-2)Man(a1-3)]Man(b1-4)GlcNAc(b1-4)GlcNAc
Procedure, shortened: as §1

[36] = target: Neu5Ac(a2-8)Neu5Ac(a2-3)Gal(b1-3)GalNAc(b1-4)[Neu5Ac(a2-3)]Gal(b1-4)Glc
Procedure, shortened: as §1

[37] = target: Neu5Ac(a2-8)Neu5Ac(a2-3)Gal(b1-4)Glc
Procedure, shortened: as §1

[38] = target: Neu5Ac(a2-8)Neu5Ac(a2-8)Neu5Ac(a2-3)[Gal(b1-3)GalNAc(b1-4)]Gal(b1-4)Glc
Procedure, shortened: as §1

[39] = target: Neu5Ac(a2-8)Neu5Ac(a2-8)Neu5Ac(a2-3)[GalNAc(b1-4)]Gal(b1-4)Glc
Procedure, shortened: as §1

[40] = target: Neu5Gc(a2-3)Gal(b1-3)GlcNAc
Procedure, shortened: as §1

[41] = target: Neu5Gc(a2-8)Neu5Ac(a2-3)Gal(b1-4)GlcNAc
Procedure, shortened: as §1

B1: Lb MiSSP8 (Laccaria bicolor) (protein)
chain: MYFHTLFACATLMLITTAHASPTVINSLDSRKADLNGDVEARHAADWRRDSDWRRDSDWRRDSDWRRDSD
In the case of B1, the “glycan array binding signal (z-score)” value [1] is reported as 1.26, the “glycan array binding signal (z-score)” value [2] is reported as 1.27 and the “glycan array binding signal (z-score)” value [3] is reported as 0.371. For the same binder, the “glycan array binding signal (z-score)” value [4] was -0.53, the “glycan array binding signal (z-score)” value [5] was -0.502 and the “glycan array binding signal (z-score)” value [6] was 1.06. The “glycan array binding signal (z-score)” value [7] was -0.806, the “glycan array binding signal (z-score)” value [8] was 1.55 and the “glycan array binding signal (z-score)” value [9] was -0.599. For the same binder, the “glycan array binding signal (z-score)” value [10] was -0.488, the “glycan array binding signal (z-score)” value [11] was 10.8 and the “glycan array binding signal (z-score)” value [12] was -0.267. The “glycan array binding signal (z-score)” value [13] was -0.136, the “glycan array binding signal (z-score)” value (Gal(b1-4)Gal) was -3.19 and the “glycan array binding signal (z-score)” value (Gal(b1-4)Glc) was 0.702. The “glycan array binding signal (z-score)” value [14] was -0.274, the “glycan array binding signal (z-score)” value [15] was 2.86 and the “glycan array binding signal (z-score)” value [16] was -0.433. For the same binder, the “glycan array binding signal (z-score)” value (Gal3S4S(b1-4)GlcNAc) was -0.771, the “glycan array binding signal (z-score)” value (Gal6S(b1-4)GlcNAc6S) was -0.571 and the “glycan array binding signal (z-score)” value [17] was 4.15. For the same binder, the “glycan array binding signal (z-score)” value [18] was -0.744, the “glycan array binding signal (z-score)” value (GlcA(b1-3)GlcNAc) was 3.78 and the “glycan array binding signal (z-score)” value [19] was -0.64. For the same binder, the “glycan array binding signal (z-score)” value [20] was 2.31, the “glycan array binding signal (z-score)” value [21] was 0.54 and the “glycan array binding signal (z-score)” value [22] was 2.57. The “glycan array binding signal (z-score)” value [23] was 2.43, the “glycan array binding signal (z-score)” value [24] was 2.57 and the “glycan array binding signal (z-score)” value [25] was 0.319. The “glycan array binding signal (z-score)” value [26] was -0.578, the “glycan array binding signal (z-score)” value [27] was 2.36 and the “glycan array binding signal (z-score)” value [28] was -0.868. For the same binder, the “glycan array binding signal (z-score)” value [29] was -0.226, the “glycan array binding signal (z-score)” value [30] was -0.578 and the “glycan array binding signal (z-score)” value [31] was -0.343. The “glycan array binding signal (z-score)” value [32] was -0.122, the “glycan array binding signal (z-score)” value [33] was 3.01 and the “glycan array binding signal (z-score)” value [34] was -0.606. For the same binder, the “glycan array binding signal (z-score)” value [35] was -0.668, the “glycan array binding signal (z-score)” value [36] was -0.336 and the “glycan array binding signal (z-score)” value [37] was -0.744. For the same binder, the “glycan array binding signal (z-score)” value [38] was 1.08, the “glycan array binding signal (z-score)” value [39] was -0.82 and the “glycan array binding signal (z-score)” value [40] was -0.571. The “glycan array binding signal (z-score)” value [41] was -0.958.
